Data on 25 compounds can be found in PubChem BioAssay (NCATS).

Results filed as inconclusive are left out. Calls of active or inactive are those of the source. Unless noted, calls come from the whole dose curve; as a rule, active = well fitted curve in the direction sought with a large enough effect; inconclusive = small, poorly fitted or top-dose-only effect, or another doubt; inactive = no such curve, though single readings can be large; an effect the other way counts as inactive or inconclusive.

Test [1] concerns the target D(1A) dopamine receptor (Homo sapiens) (UniProt P21728). Description: HTS Assay for Allosteric Agonists of the Human D1 Dopamine Receptor: Primary Screen for Potentiators (AID 488982). Note: 0% is about no effect. Put shortly: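 Calcium flux in an inducible, force-coupled HEK293 Trex D1 line (overnight at 30 C): agonist mode is the 180 s kinetic read after compound; potentiator mode is the following 180 s read after dopamine at EC20.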

The target is the same in test [2]. Nature of the test: HTS Assay for Allosteric Agonists of the Human D1 Dopamine Receptor: Primary Screen for Antagonists (AID 488983).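 Note: calcium flux response to an EC80 dopamine challenge measured with no-wash dye; nearly all actives have a fitted effect of over 65% in size.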 Note: potency is the fitted concentration of half-maximal effect. A digest of the protocol: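 Calcium flux readout, no-wash dye, inducible HEK293 T-REx D1 line (force-coupled). Compound added after 10 s baseline, 180 s kinetic read; then dopamine at EC80, further 180 s read.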
Test [3] in a line: Validation screen for small molecules that induce genotoxicity in human embryonic kidney (HEK293T) cells expressing luciferase-tagged ELG1 (AID 493106). Note: 0% is about no effect. A digest of the protocol:
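qHTS format; 2,000 HEK293T ELG1-luc cells/well; 23 nL compound via pin tool; 16 hr, 37 °C/5% CO2; ONE-Glo, 30 min RT; luminescence read.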

For test [4], the target named is ATPase family AAA domain-containing protein 5 (Homo sapiens) (UniProt Q96QE3). Description: Validation screen for small molecules that inhibit ELG1-dependent DNA repair in human embryonic kidney (HEK293T) cells expressing luciferase-tagged ELG1 (AID 493107). Note: nearly all actives have a fitted effect of over 70% in size. Note: potency is the fitted concentration of half-maximal effect. A digest of the protocol:
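ELG1-luciferase HEK293T reporter; 5-fluorouridine + compound/DMSO, 16 hr, 37 °C, 5% CO2; ONE-Glo 30 min RT; luminescence read, qHTS format.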

Test [5] deals with Thyrotropin-releasing hormone receptor (Homo sapiens) (UniProt P34981). Description: qHTS for Small Molecule Agonists and Allosteric Enhancers of Human TRH Receptor: Validation Screen for Agonists (AID 493127;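 active = calcium activation more than 3 SD above the typical response in the agonist read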;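 note: intracellular calcium rise by fluo-8 fluorescence before TRH EC20 addition; 0% is about no effect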). To be noted: TRH receptor agonist cell assay; at 2 µM; stronger effect = higher value. A digest of the protocol:
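Read-out: intracellular calcium release measured kinetically by FDSS (fluo-8, ex 480/em 530 nm), 1 reading/s after a 10-cycle baseline. TRHR cells, 2000/well, cultured 18 h at 33.5C, dye-loaded at room temp. Compound-evoked positive calcium signal flags agonists.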
For orientation: In qHTS, concentration-response curves come from the screen itself.

Test [6] in a line: Nrf2 qHTS screen for inhibitors: Validation (AID 493153; active = well fitted inhibition curve with a large enough effect in the main read-out, with a control signal flat, not every such curve was filed as active). Particulars: Potency: luciferase luminescence; viability change: measured here: cytotoxicity max response. Put shortly: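 Concentration-response test in A549 ARE_Fluc reporter cells (5% FBS OPTI-MEM), compound exposure 18-24 h at 37°C, 5% CO2. Cell viability measured first by CellTiter-Fluor fluorescence; ARE-driven luciferase luminescence then measured as Nrf2 activity.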

A short description of test [7]: qHTS for Inhibitors of Cell Surface uPA Generation: Validation Assay (AID 493164).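 Note: RAW 264.7 macrophage cells exposed to compound for 18 h; 0% is about no effect.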 Put shortly: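 Compounds are titrated over seven points (2.45 nM–38.3 uM final) onto pre-plated RAW 264.7 cells and incubated for 18 h. Retained intracellular ATP, measured with ATP-Lite, indicates blocked lethal factor entry.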
Test [8] addresses Galactokinase (Homo sapiens) (UniProt P51570). Description: qHTS Validation Assay for Inhibitors of Human Galactokinase (GALK) (AID 493189). Note: 0% is about no effect. A digest of the protocol: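 Compounds were pin-transferred into ATP buffer, then GALK-galactose mix was added (final 5 nM enzyme, 100 uM galactose, 35 uM ATP). After 1 h at room temperature, remaining ATP was measured luminescently.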
For test [9], the target named is ATP-dependent 6-phosphofructokinase (Trypanosoma brucei brucei) (UniProt O15648). Description: qHTS Assay to Find Inhibitors of T. brucei phosphofructokinase: hit validation (AID 492961).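 Note: luminescence reports ADP formed as PFK phosphorylates fructose-6-phosphate with ATP; series mostly up to about 51 µM; % is set by controls: 0 for no effect and ±100 for the full control effect.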 A digest of the protocol: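 Measures ADP output of PFK (1.25 nM) at 0.1 mM ATP, 0.5 mM F6P, pH 8.0 TEA buffer with 5 mM MgCl2. No-enzyme wells define full inhibition; uninhibited enzyme wells define zero.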
Chain of ATP-dependent 6-phosphofructokinase (Trypanosoma brucei brucei) (O15648 whole entry, looked up): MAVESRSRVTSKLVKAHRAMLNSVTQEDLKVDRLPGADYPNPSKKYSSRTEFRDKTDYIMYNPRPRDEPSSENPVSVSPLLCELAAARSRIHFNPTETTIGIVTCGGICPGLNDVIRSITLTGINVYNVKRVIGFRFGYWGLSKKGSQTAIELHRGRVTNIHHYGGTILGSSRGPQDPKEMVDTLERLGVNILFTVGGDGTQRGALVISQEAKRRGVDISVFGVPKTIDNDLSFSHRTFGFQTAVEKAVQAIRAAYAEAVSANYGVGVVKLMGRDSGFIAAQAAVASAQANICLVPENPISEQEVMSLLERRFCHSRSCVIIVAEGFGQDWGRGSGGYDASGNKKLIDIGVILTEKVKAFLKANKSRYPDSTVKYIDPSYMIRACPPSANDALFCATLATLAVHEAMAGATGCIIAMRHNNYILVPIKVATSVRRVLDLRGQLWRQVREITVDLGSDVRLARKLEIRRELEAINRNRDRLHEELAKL

Chain of Galactokinase (Homo sapiens) (P51570 whole entry, looked up): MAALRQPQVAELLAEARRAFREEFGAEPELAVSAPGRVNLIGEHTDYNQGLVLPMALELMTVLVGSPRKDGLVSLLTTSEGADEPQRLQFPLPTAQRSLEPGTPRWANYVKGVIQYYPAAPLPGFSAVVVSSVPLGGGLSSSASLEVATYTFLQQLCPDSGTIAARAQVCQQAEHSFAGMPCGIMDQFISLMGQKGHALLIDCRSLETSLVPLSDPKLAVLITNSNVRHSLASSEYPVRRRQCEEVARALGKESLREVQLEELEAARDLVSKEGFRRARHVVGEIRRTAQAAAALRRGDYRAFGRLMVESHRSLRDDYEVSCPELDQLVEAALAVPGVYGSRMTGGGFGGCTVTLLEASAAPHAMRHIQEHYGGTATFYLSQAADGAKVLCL
Chain of ATPase family AAA domain-containing protein 5 (Homo sapiens) (Q96QE3 whole entry, looked up, the tested form may be a part): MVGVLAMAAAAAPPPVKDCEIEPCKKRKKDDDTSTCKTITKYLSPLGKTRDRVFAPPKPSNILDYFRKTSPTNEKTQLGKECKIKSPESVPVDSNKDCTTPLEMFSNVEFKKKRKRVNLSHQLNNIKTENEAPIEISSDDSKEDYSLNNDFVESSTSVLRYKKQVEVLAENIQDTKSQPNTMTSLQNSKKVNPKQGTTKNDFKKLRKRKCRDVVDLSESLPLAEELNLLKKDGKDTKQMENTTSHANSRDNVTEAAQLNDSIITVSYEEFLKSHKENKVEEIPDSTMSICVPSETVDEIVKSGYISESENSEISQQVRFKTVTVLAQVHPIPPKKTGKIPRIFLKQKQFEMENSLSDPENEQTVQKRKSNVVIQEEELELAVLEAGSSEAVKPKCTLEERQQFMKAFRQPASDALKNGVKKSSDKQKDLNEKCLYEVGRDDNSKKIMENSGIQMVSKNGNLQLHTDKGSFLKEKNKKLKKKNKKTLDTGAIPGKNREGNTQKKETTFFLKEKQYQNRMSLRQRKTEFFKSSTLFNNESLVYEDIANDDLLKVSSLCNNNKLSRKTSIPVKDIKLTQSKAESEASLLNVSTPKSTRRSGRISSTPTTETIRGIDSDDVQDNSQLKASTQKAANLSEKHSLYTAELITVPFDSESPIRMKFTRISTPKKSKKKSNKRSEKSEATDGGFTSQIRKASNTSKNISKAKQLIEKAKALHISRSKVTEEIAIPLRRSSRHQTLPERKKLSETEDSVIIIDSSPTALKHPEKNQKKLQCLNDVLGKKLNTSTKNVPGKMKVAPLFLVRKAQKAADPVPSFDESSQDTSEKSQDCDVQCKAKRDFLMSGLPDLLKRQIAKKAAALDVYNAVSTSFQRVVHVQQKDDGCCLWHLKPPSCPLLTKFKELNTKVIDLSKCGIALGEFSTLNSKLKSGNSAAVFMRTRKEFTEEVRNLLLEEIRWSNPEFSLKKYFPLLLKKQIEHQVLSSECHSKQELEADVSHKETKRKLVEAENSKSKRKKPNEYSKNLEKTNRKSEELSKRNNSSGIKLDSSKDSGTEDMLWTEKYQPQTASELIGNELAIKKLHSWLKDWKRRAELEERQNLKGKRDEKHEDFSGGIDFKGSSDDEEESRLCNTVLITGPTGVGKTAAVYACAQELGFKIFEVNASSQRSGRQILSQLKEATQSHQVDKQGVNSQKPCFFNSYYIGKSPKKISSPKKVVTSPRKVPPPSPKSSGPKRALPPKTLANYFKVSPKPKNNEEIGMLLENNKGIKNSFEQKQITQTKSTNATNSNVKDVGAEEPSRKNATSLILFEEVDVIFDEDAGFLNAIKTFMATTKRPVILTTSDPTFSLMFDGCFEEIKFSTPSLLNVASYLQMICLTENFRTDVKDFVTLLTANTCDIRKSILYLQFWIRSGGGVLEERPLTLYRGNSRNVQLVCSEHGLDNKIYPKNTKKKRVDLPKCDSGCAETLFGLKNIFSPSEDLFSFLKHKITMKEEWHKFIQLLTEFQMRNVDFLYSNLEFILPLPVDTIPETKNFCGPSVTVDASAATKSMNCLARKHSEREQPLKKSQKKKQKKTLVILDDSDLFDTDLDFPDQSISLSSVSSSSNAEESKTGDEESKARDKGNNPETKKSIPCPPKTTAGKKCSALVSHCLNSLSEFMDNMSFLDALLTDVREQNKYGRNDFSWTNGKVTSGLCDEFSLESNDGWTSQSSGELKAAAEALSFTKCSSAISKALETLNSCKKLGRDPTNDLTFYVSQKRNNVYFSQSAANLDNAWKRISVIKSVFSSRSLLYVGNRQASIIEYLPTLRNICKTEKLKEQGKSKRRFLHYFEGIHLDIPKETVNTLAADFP
Chain of Thyrotropin-releasing hormone receptor (Homo sapiens) (P34981 whole entry, looked up): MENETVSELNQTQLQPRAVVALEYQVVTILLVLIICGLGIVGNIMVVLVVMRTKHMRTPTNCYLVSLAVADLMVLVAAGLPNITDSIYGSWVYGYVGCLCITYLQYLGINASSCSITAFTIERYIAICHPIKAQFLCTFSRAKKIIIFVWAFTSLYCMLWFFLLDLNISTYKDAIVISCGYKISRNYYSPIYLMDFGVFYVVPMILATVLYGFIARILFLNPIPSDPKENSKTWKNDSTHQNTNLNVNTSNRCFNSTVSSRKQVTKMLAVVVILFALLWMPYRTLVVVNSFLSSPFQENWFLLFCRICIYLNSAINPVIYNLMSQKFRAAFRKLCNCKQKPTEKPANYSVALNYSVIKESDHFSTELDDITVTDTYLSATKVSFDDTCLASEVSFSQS
Chain of D(1A) dopamine receptor (Homo sapiens) (P21728 whole entry, looked up): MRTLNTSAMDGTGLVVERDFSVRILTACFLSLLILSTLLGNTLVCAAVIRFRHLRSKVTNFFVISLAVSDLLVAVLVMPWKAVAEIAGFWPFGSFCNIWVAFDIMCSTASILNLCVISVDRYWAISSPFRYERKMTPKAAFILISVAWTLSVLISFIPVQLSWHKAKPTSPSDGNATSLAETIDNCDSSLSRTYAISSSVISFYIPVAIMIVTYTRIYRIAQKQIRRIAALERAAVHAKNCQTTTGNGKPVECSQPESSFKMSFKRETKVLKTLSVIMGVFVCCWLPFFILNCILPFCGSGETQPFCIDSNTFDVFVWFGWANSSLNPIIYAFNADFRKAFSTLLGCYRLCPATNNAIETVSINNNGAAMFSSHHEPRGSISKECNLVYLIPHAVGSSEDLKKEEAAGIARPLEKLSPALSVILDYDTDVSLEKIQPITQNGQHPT

For the compound `NC(C(=O)O)c1cc(=O)[nH]o1` (stereo not given), the Potency entry in test [1], in test [2], in [3], in [4] and in test [6] was “inactive” throughout. In addition, in test [5], the activation was 0.688% (inactive). Further, the viability change in test [6] is -7.19%. Further, the outcome in [7] and in test [8] was inactive.

`C[C@@H]1O[C@@H](O[C@H]2C[C@@H](O)[C@]3(CO)[C@@H]4C(CC[C@]3(O)C2)[C@@]2(O)CC[C@H]([C@@H]3COC(=O)C3)[C@@]2(C)C[C@H]4O)[C@H](O)[C@H](O)[C@H]1O` (stereo not given in full): the Potency result in test [1], in test [2] and in [3] was “inactive” in each case. In addition, in [4], the Potency was 2.06 µM (active). In addition, the call in test [7] was inactive.

Consider `CN1CCC(c2c[nH]c3ccc(O)cc23)CC1`, for which the Potency entry in test [1], in test [3], in test [4] and in test [6] was “inactive” each time. For the same compound, in [2], the Potency is 6.31 µM (active). Also, in test [5], the activation is 1% (inactive). Further, the viability change in [6] is -1.47%. Also, the outcome in [7] and in test [8] was inactive.

Take `COc1ccc(OC)c(C(O)C(C)N)c1` (stereo not given): the Potency entry in test [1], in test [2], in test [9], in test [3], in test [4] and in test [6] was “inactive” each time. Moreover, the activation in [5] is 1.12% (inactive). In addition, the viability change in [6] was -6.5%. Also, the call in [7] and in test [8] was inactive.

On to `C[N+]1(C)CCOC(O)(c2ccc(-c3ccc(C4(O)C[N+](C)(C)CCO4)cc3)cc2)C1` (stereo not given), for which the Potency entry in test [1], in test [2], in test [3], in test [4] and in test [6] was “inactive” throughout. Also, the activation in test [5] is 1.19% (inactive). Also, the viability change in test [6] was -1.71%. The compound was classed as inactive in test [7] and in test [8].

For `CC(C)NP(=O)(NC(C)C)OP(=O)(NC(C)C)NC(C)C`, the Potency entry in [1], in test [2], in [3], in [4] and in test [6] was “inactive” in each case. In addition, in test [5], the activation was -2.75% (inactive). Besides, the viability change in [6] was determined as 0.686%. The result in test [7] and in test [8] was inactive.

As to `CC(=O)NBr`, the Potency result in [1], in test [2], in [3] and in test [6] was “inactive” each time. In addition, the activation in [5] was -0.0625% (inactive). In test [6], the viability change was 1.41%. The compound was called inactive in test [7] and in test [8].

Regarding `CCCN1CCC[C@@H](c2cccc(O)c2)C1`, the Potency result in [1], in test [3], in test [4] and in [6] was “inactive” each time. Besides, in test [2], the Potency is 11.2 µM (active). For the same compound, the viability change in test [6] was -15.6%. In addition, the outcome in test [7] was inactive.

In the case of `CCS(=O)(=O)Nc1cccc(C(=C2CCCCC2)c2cnc[nH]2)c1`, the Potency entry in test [1], in test [2], in [3], in test [4] and in test [6] was “inactive” throughout. Besides, the activation in test [5] was -5.69% (inactive). For the same compound, the viability change in [6] worked out at 1.78%. Further, the compound was called inactive in test [7] and in test [8].

In the case of `C[N+](C)(C)CC#CCOC(=O)Nc1cccc(Cl)c1`, the Potency result in test [1], in test [2], in test [3], in test [4] and in test [6] was “inactive” in each case. The activation in test [5] is 0.875% (inactive). Besides, in test [6], the viability change is -2.28%. The compound was called inactive in test [7] and in test [8].

As to `C[N+]1(C)C2CCC1CC(OC(=O)c1c[nH]c3ccccc13)C2` (stereo not given), the Potency result in test [1], in test [2], in [9], in test [3], in [4] and in test [6] was “inactive” in each case. For the same compound, in [5], the activation was 0.188% (inactive). Also, in [6], the viability change came to 2.15%. Moreover, the compound was called inactive in test [7] and in [8].

Consider `CP(=O)(O)C1=CCNCC1`, for which the Potency result in [1], in test [2], in test [3], in [4] and in [6] was “inactive” in each case. Also, the activation in test [5] was 0.188% (inactive). Further, in [6], the viability change was -3.56%. Besides, the call in test [7] and in test [8] was inactive.

`Cc1o[nH]c(=O)c1CC(N)C(=O)O` (stereo not given): the Potency result in test [1], in test [2], in test [3], in [4] and in test [6] was “inactive” in each case. Moreover, the viability change in [6] was found to be 2.81%. The call in test [7] and in test [8] was inactive.

On to `CCn1cnc2c(Nc3cccc(Cl)c3)nc(N[C@@H]3CCCC[C@@H]3N)nc21`, for which the Potency result in [1], in [2] and in test [3] was “inactive” each time. In addition, the Potency in [4] was 4.61 µM (active). In test [5], the activation is 3.88% (inactive). Moreover, the result in test [8] was inactive.

As to `CCCn1c(=O)c2[nH]c(C3CCCC3)nc2n(CCCOC(=O)c2ccc(S(=O)(=O)F)cc2)c1=O`, the Potency result in test [1], in test [2], in test [3], in test [4] and in [6] was “inactive” throughout. Further, the activation in [5] is -5.75% (inactive). Also, the viability change in test [6] is -2.37%. Moreover, the compound was called inactive in test [7] and in [8].

With `CCCC[N+]1(C)C2CC(OC(=O)[C@H](CO)c3ccccc3)CC1C1OC12` (stereo not given in full), the Potency entry in test [1], in test [2], in [3], in test [4] and in test [6] was “inactive” throughout. In addition, the viability change in test [6] was -6.93%. Besides, the call in [7] was inactive.

Consider `N#CCCN`, for which the Potency result in test [1], in [2], in [3] and in test [6] was “inactive” throughout. Further, the viability change in test [6] was -4.25%. Also, the compound was classed as inactive in [7].

In the case of `COC(=O)N1CCN(C(=O)Cc2ccc(Cl)c(Cl)c2)C(CN2CCCC2)C1` (stereo not given), the Potency result in [1], in [2], in [3] and in test [6] was “inactive” in each case. Further, in test [5], the activation is 0.875% (inactive). Moreover, in test [6], the viability change was determined as 0.492%. Moreover, the result in [7] and in test [8] was inactive.

With `N=C(N)c1ccc(CS(=O)(=O)F)cc1`, the Potency result in [1], in test [2], in [3] and in test [6] was “inactive” throughout. The viability change in [6] was -1.04%. In addition, the outcome in test [7] was inactive.

In the case of `CC(N)c1cccc(Cl)c1Cl` (stereo not given), the Potency entry in test [1], in test [2], in test [3] and in test [6] was “inactive” each time. Also, the activation in test [5] is -0.188% (inactive). In test [6], the viability change worked out at 5.17%. The compound was classed as inactive in [7] and in test [8].

Consider `NCC(CP(=O)(O)O)c1ccc(Cl)cc1` (stereo not given), for which the Potency result in [1], in test [2], in test [3] and in [6] was “inactive” each time. Besides, the activation in test [5] was 0.5% (inactive). For the same compound, the viability change in test [6] was determined as 3.89%. For the same compound, the compound was classed as inactive in [7] and in [8].

For `CC(Cc1ccc(OCC(=O)O)cc1)NCC(O)c1cccc(Cl)c1` (stereo not given), the Potency entry in [1], in [2], in test [3] and in test [6] was “inactive” each time. For the same compound, in test [5], the activation is 0.5% (inactive). Besides, the viability change in [6] was -9.13%. Further, the compound was called inactive in [7] and in test [8].

Consider `CCNC(=O)[C@H]1O[C@@H](n2cnc3c(N)ncnc32)[C@H](O)[C@@H]1O`, for which the Potency result in [1], in [2] and in test [4] was “inactive” each time. Further, in test [7], the result was inactive.

On to `CCCN(CCC)C1Cc2cc(OC)c(OC)cc2C1`, for which the Potency result in test [1], in [3], in test [4] and in test [6] was “inactive” in each case. Moreover, the activation in [5] is -2.94% (inactive). Moreover, the viability change in [6] came out at 11.4%. Moreover, the result in [7] and in [8] was inactive.

Take `c1ccc2c(c1)[I+]c1ccccc1-2`: the Potency entry in test [1], in test [2] and in [3] was “inactive” in each case. In addition, in test [5], the activation is -4.44% (inactive). The compound was called inactive in test [7] and in test [8].
